In the library only some 4.6% were active in any assay of this set; here they are far more common.
Wee1 stabilizer: inhibitors of human Wee1 degradation; reporter increase, % at 5 µM; AID 1321; HeLa Luc-Wee1K328M stability, luciferase luminescence; 100% = proteasome inhibitor MG132 effect; P30291; actives 1.2% (n = 220,000);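 active = activation above the mean of all tested compounds plus 3 SD, set per screening run, cut at about 8.8% in these data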;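 note: cells exposed to compound for 20 h before luminescence read; 0% = DMSO alone and 100% = MG132 at 30 µM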
hcDAF12 agonist: activates DAF-12 receptor from parasite H. contortus | HEK293 hcDAF-12 lit1-tk-luc reporter, luminescence; 0% DMSO, 100% Δ7-dafachronic acid | activation, % at 6.8 µM | actives 1.4% (n = 370,000) | AID 652067;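 active = activation above the mean of all tested compounds plus 3 SD, cut at about 5.5% in these data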;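 note: 100% = response to 3 µM Δ7-dafachronic acid high control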
ssDAF-12 act: activators of S. stercoralis DAF-12 nuclear receptor; actives 1% (n = 370,000); HEK293 ssDAF-12/GRIP1 lit1-tk-luc reporter, luminescence; % of 3 µM dafachronic acid response; activation, % at 6.8 µM; AID 652126;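 active = activation above the mean over all tested compounds plus 3 SD, cut at about 0.9% in these data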;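 note: 0% = DMSO-only wells and 100% = 3 µM delta7-dafachronic acid wells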
DAX1 inh-1: inhibitors of DAX1 repression of SF-1 activated StAR promoter; inhibition, % at 6.8 µM; actives 1.1% (n = 370,000); HEK293T StAR-luciferase reporter, SF-1/DAX-1 repression relief;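 active = inhibition above the mean over all tested compounds plus 3 SD, cut at about 3.6% in these data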;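 note: 0% = DAX-1 cells with DMSO and 100% = cells lacking DAX-1 with DMSO; higher inhibition means more luminescence from relief of DAX-1 repression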
hgDAF-12 ag: activates the H. glycines DAF-12 receptor ligand-binding domain. HEK293 GAL4-hgDAF12 UAS-luciferase reporter, agonist luminescence; normalized to butyrate control. activation, % at 6.8 µM. actives 1.8% (n = 370,000). AID 687014;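 active = activation above a cutoff set at the mean of all screened compounds plus 3 SD, cut at about 10% in these data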;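 note: 0% = DMSO wells and 100% = sodium butyrate wells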
DAX1 inh-2: inhibits human nuclear receptor DAX1. AID 504766. HEK293 Gal4-DAX1 luciferase reporter, luminescence. P51843. inhibition, % at 6.75 µM. actives 0.99% (n = 340,000);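 active = inhibition above the mean over all tested compounds plus 3 SD, cut at about 4.2% in these data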;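 note: 0% = DAX1-transfected cells with DMSO and 100% = empty-vector control cells with DMSO; inhibition shows as a rise in luminescence from relieved DAX1 repression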
Target sequence (P51843 207-470 limits assumed): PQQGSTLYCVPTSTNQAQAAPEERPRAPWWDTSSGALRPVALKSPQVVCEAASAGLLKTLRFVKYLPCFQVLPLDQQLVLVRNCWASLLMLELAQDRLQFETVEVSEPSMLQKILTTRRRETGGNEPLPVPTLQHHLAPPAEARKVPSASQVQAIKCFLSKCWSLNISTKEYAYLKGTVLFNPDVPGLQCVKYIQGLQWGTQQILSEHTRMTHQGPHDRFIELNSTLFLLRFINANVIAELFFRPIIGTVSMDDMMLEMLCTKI
hgDAF12 ag: hgDAF-12 agonism, confirmation assay | HEK293 GAL4-hgDAF12 luciferase reporter, agonist mode; percent of butyrate response | activation, % at 6.8 µM | shares compounds with hgDAF-12 ag | actives 80% (n = 3,300);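 active = mean activation over triplicate wells above the hit cutoff derived from the earlier primary screen, cut at about 11% in these data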;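 note: 0% = DMSO low control and 100% = 2 mM sodium butyrate high control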
LXR ag 2: counter-screen for DAF-12 agonists: agonists of human LXR-beta; shares compounds with hgDAF-12 ag; HEK293 Gal4-LXR luciferase reporter, 24 h; activation, % at 6.8 µM; 3,300 tested, under 10 active; AID 743051;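 active = mean activation of the triplicate above a set limit carried over from the primary screen, none filed active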
* = called active by the depositor; · = no result given.

SMILES	Wee1 stabilizer	hcDAF12 agonist	ssDAF-12 act	DAX1 inh-1	hgDAF-12 ag	DAX1 inh-2	hgDAF12 ag	LXR ag 2
c1cn2cc(-c3ccc4c(c3)OCO4)nc2s1	1	6.5*	1.6*	4.3*	16*	0	16*	1
O=C(c1cccnc1)N1CCN(C(=O)c2cccc(Cl)c2)CC1	·	0	-1	0	-2	2	·	·
CNc1nc(N)c([N+](=O)[O-])c(Nc2ccccc2OC)n1	·	-4	-1	0	-3	-1	·	·
O=C(Nc1cnc2ccccc2c1)C1COc2ccccc2O1 (centres undefined)	8	3	0	2	14*	2	8	1
Cc1ccc(Nc2ncccc2C(N)=O)cc1	-1	4	0	3	14*	2	13*	1
COC(=O)[C@]12C[C@H](CC(=O)N3CCN(C(=O)c4ccco4)CC3)C(=O)N(Cc3ccco3)C1=C[C@H](C1CCCC1)O[C@@H]2C	·	-3	-1	0	-2	·	·	·
COc1ccc(/C=N/NC(=S)Nc2cccc(C(=O)O)c2)cc1OC	-1	-1	0	0	-1	-3	·	·
Cc1nnc(NC(=O)c2sc3ccccc3c2Cl)s1	0	4	0	3	16*	-4	11*	1
CCCCCCCCC(c1nc2ccccc2[nH]1)N1CCN=C(c2ccccc2)C1=O (centres undefined)	·	0	-2	0	0	·	·	·
N/C(=N\c1nc2ccccc2o1)NC(=O)c1ccccc1	5	0	-1	2	9	3	·	·
O=C(/C=C/c1cccc(Br)c1)N1CCN(c2cccc(C(F)(F)F)c2)CC1	3	2	-1	0	-4	0	·	·
CCOc1nc(OCC)c2[nH]c(C(=O)O)c(Br)c2n1	·	0	-1	-1	1	1	·	·
O=C(NCCc1ccccc1F)c1ccc2c(c1)ncn2C1CCCCC1	·	0	-1	1	9	·	·	·
Cc1ccccc1Cn1cc(CN2[C@@H](Cc3ccccc3)COc3cc(Br)ccc3S2(=O)=O)nn1	·	0	-1	0	-2	·	·	·
C(=N\Nc1nccc(-c2cccnc2)n1)/c1ccccc1	0	2	-1	1	7	·	·	·
COc1ncccc1-c1nnn(-c2ccc(C)cc2)n1	-1	3	0	2	17*	1	17*	1
CCOc1ccc(N=Cc2ccc3ccccc3c2)cc1	·	3	-1	1	-2	0	·	·
CN(C)c1ccc(/C=N/N=C/c2ccccc2O)cc1	1	4	1.9*	3	16*	4	6	1
CCCCc1c(-c2ccccc2OC)ncn1Cc1ccc(Cl)cc1Cl	·	1	-1	3	-2	·	·	·
CC(C)(C)NC(=O)C(c1cccnc1)N(C(=O)c1ccc(Cl)nc1)C1CCCC1 (centres undefined)	0	-1	-1	0	0	0	·	·
CC(C)CNC(=O)c1cccc(NC(=O)Cc2ccc(Br)cc2)c1	3	-4	-2	0	-2	-1	·	·
O=C(Cc1ccccc1[N+](=O)[O-])NCc1ccccc1Cl	4	4	0	4	14*	1	14*	0
Cc1ccc(Nc2cc(C)c3c(O)cccc3n2)cc1C	0	4	0	1	15*	1	15*	1
C#CC1(NC(=S)Nc2cccc(OC)c2)CCCCC1	·	2	0	1	15*	2	1	0
C[C@H](CO)N1C[C@H](C)[C@@H](CN(C)Cc2ccccc2)Oc2ccc(NC(=O)CCCCCC(=O)Nc3ccccc3N)cc2C1=O	·	3	-1	2	16*	3	9	0
SMILES	Wee1 stabilizer	hcDAF12 agonist	ssDAF-12 act	DAX1 inh-1	hgDAF-12 ag	DAX1 inh-2	hgDAF12 ag	LXR ag 2
CC(/C=C/c1ccc(OCc2ccccc2)cc1)=N\O	1	6.1*	-1	2	14*	1	13*	1
CCCCCCn1cc(CN2CC(N3CCCC3)CS2(=O)=O)nn1 (centres undefined)	·	0	-1	0	1	·	·	·
O=C(CC(NC(=O)OCc1ccccc1)c1nn[nH]n1)OCc1ccccc1 (centres undefined)	·	3	1	2	13*	2	11*	1
CN(CCOC(=O)c1cc2ccccc2o1)C1CN(Cc2cn(Cc3ccccc3Cl)nn2)S(=O)(=O)C1 (centres undefined)	·	-1	-1	0	3	·	·	·
Cc1ccc(-c2nc3ccccc3nc2-c2ccccc2)cc1	·	3	-1	0	-1	1	·	·
CCN1C(=O)[C@H]2[C@@H](c3ccc(C(F)(F)F)cc3)N[C@]3(CCCN(Cc4ccc(F)cc4)C3=O)[C@H]2C1=O	·	-1	-1	-2	-1	1	·	·
CSc1ccc(/C=N/NC(=O)c2cccc(O)c2)cc1	-1	4	0	4.1*	15*	-1	18*	1
CSc1nc2ccc(NC(=O)c3ccco3)cc2s1	2	4	-1	2	18*	2	11*	1
O=C(Nc1ccccc1)OCCCc1ccccc1	-2	0	-1	1	16*	1	12*	0
CN(C)/C=N/C(=S)Nc1ccc(Cl)cc1Cl	8	-1	-1	1	9	3	·	·
Cc1ccc(NC(=S)NC(=O)C2CCC2)cc1C	·	5	0	1	14*	1	11*	0
O=C(Cc1cccc(NC(=O)C2CCCN(C(=O)C3CCCCC3)C2)c1)Nc1ccc(C(=O)N2CCCCC2)cc1 (centres undefined)	·	-2	-1	1	2	1	·	·
Cc1cc(C(=O)CN2CCC(C)CC2)c(C)n1-c1ccc(F)cc1	0	1	0	3	14*	1	13*	1
N/C(=N\OC(=O)COc1ccc(Cl)cc1Br)c1ccncc1	4	5	1.3*	3	16*	2	19*	1
O=C(CCn1nnc(-c2cccs2)n1)NCc1cccs1	·	0	-1	-1	2	·	·	·
CCC[C@H]1[C@@H](OC(=O)NCc2ccc(Cl)cc2)CC[C@@]23CCCN2C(=O)CCC[C@@H]13	·	-3	-1	·	-1	·	·	·
N/C(=N\OC(=O)c1cccc([N+](=O)[O-])c1)c1ccccn1	8	5.8*	0.9*	1	15*	4	13*	1
CC1=NN(C(=O)c2ccc(C)o2)C(O)(c2ccccc2)C1 (centres undefined)	0	4	0	3.9*	17*	2	-1	0
O=C(NCC(c1ccco1)N1CCCCC1)c1cccs1 (centres undefined)	·	3	-1	1	0	0	·	·
Cc1ncoc1C(=O)N1CCc2c([nH]c3ccccc23)C1c1ccccc1F (centres undefined)	3	3	0	1	16*	-1	3	0
CSc1ncccc1C(=O)OCC(=O)c1ccc(C)s1	·	-2	-1	1	-2	0	·	·
